Results filed as inconclusive are left out. A number with no mark means an inactive call. Calls follow the shape of the dose curve; as a rule, active = well fitted cell-killing curve with a large enough effect; inconclusive = small, poorly fitted or top-dose-only effect; inactive = flat fitted curve, though single readings scatter. Where a SMILES comes first, the peptide text is derived from it.

A short description of the assay: qHTS of pediatric cancer cell lines to identify multiple opportunities for drug repurposing: Primary screen for U-2 OS cells (AID 1347096). Also: nearly all actives have a fitted effect of over 50% in size. The following applies: U-2 OS viability, CellTiter-Glo luminescence, 48 h; series mostly up to 46 µM; activity change, negative = cytotoxic: at the top concentration. The text has this:
Drug repurposing or repositioning has been offered as a strategy for drug development in oncology programs. This approach has special potential for childhood cancers and other rare or orphan diseases, where the expected return on new drug development has been a disincentive to pharmaceuticals.
In this project we exploit the poly-pharmacology of drugs to discover new indications via phenotypic screening of a panel of 19 well-characterized cell lines derived from solid tumors seen in children and adolescents. The goal is to identify approved drugs with previously unrecognized anticancer properties that has the potential to reveal new mechanisms and biological processes involved in carcinogenesis or drug resistance. We employed a titration-based paradigm (quantitative high-throughput screening or qHTS), where all compounds were tested at multiple concentrations for their effect on cell viability. Concentration-response curves (CRCs) were derived directly from the primary screen, and both potency and efficacy values were used to identify compounds with robust bioactivity profiles. We screened the NIH Chemical Genomics Center (NCGC) Pharmaceutical Collection (NPC) and Mechanism Interrogation Plate (MIPE) small molecule collections of approved and investigational compounds against these cell lines; and measured metabolically active cells after 48 hours of compound treatment as a proxy for cell viability.
Assay Submitter: Nathalia J. Martinez, National Center for Advancing Translational Sciences, National Institutes of Health, Rockville, MD, USA; email: natalia.martinez@nih.gov
[1] Shen, M et al. Quantitative high-throughput phenotypic screening of pediatric cancer cell lines identifies multiple opportunities for drug repurposing. Oncotarget 2017 Dec 19;9(4):4758-4772. PMID 29435139.
The cells were obtained from University of North Carolina (UNC), Pediatric Preclinical Testing Program (PPT), and Coriell Institute (CI).
qHTS cell viability assay:
Cells were assayed in growth media at a density of 500-1,000 cells/well. Five microliters of cells were dispensed into 1,536-well, white, solid-bottom, TC-treated plates (Greiner Bio One) using a multidrop dispenser and incubated at 37 degrees C, 5% CO2, under a humidified atmosphere for 5 hours. Twenty-three nanoliters of compounds and controls (neutral control DMSO or positive control bortezomib at final concentration of 2.3 µM) were subsequently transferred by Kalypsys pintool. For primary screens, the MIPE collection was tested at 11-point dilutions (final concentrations range from 0.78 nM to 46 µM) and the NPC collection at 8-point dilutions (final concentrations range from 0.59 nM to 46 µM). Compounds tested in follow-up screens were assayed at 11-point dilutions. Cells were incubated for 48 hours, followed by addition of 3 µL of CellTiter-Glo (Promega). After a 15 min incubation at room temperature, samples were analyzed for luminescence intensity using a ViewLux High-throughput CCD imager equipped with clear filters.
For the compound `CC(=O)N[C@@H](CO)C(=O)N[C@@H](CC(=O)O)C(=O)N[C@@H](CCCCN)C(=O)N1CCC[C@H]1C(=O)O` (Ac-SDKP-OH), the “activity change, negative = cytotoxic” value was 3.67%. `COC(=O)c1cc(Cl)ccc1NS(=O)(=O)C(F)(F)F`: the “activity change, negative = cytotoxic” value is 0.842%. With `Cc1ccccc1N1CCN(CCc2nnc3n2CCCC3)CC1`, the “activity change, negative = cytotoxic” value was 2.39%. The value for `CCn1ccc(NS(=O)(=O)c2ccc(N)cc2)nc1=O` was 1.39%.

Consider `C#CC(C)(CC)OC(=O)c1ccccc1C(=O)O` (stereo not given), for which the “activity change, negative = cytotoxic” value is 11.3%.

As to `O=P(O)(O)OCC(O)CO` (stereo not given), the “activity change, negative = cytotoxic” value is 14.9%. For `NS(=O)(=O)c1cc2c(cc1Cl)CN(C1CCCCC1)C2=O`, the “activity change, negative = cytotoxic” value was 5.78%. `COc1ccc(OC(=O)N(CC(=O)O)Cc2ccc(OCCc3nc(-c4ccccc4)oc3C)cc2)cc1`: the “activity change, negative = cytotoxic” value is 2.9%.

Regarding `CN(CC1(C)CCCO1)S(=O)(=O)c1ccc(Cl)c(S(N)(=O)=O)c1` (stereo not given), the “activity change, negative = cytotoxic” value was 10.8%. Next, `CNC(=O)c1cnn(-c2nc(N)c3ncn([C@@H]4O[C@H](CO)[C@@H](O)[C@H]4O)c3n2)c1`: -6.91%; `O=C1CC[C@H](C(=O)N2CCCCC2)N1`: 10.4%; `CC(C)CCCC(C)NCCC(C)C` (stereo not given): -5.94%. The value for `COc1cc(OC)nc(O[C@H](C(=O)O)C(OC)(c2ccccc2)c2ccccc2)n1` was -5.31%. The value for `CCCc1c2oc(C(=O)O)cc(=O)c2cc2c(=O)cc(C(=O)O)n(CC)c12` was 6.91%; that for `CCOc1ncc(F)c(=O)[nH]1` was 6.67%; that for `CN=C(N)NC(=O)Nc1c(C)cccc1C` was 2.85%. Turning to `O=C1CC2(CCCC2)CC(=O)N1CCNCC1COc2ccccc2O1` (stereo not given), the “activity change, negative = cytotoxic” value is -0.109%.

Turning to `COCCc1ccccn1`, the “activity change, negative = cytotoxic” value was -1.19%. Regarding `C/C(=N\O)[C@@H](C)NCC(C)(C)CN[C@H](C)/C(C)=N/O`, the “activity change, negative = cytotoxic” value was 6.74%.

For `Nc1ccc(O)cc1`, the “activity change, negative = cytotoxic” value is 0.302%. Consider `CCCN(CCC)C(=O)C(CCC(=O)OCCCN1CCN(CCOC(=O)Cc2c(C)n(C(=O)c3ccc(Cl)cc3)c3ccc(OC)cc23)CC1)NC(=O)c1ccccc1` (stereo not given), for which the “activity change, negative = cytotoxic” value is -4.55%. The value for `c1ccc(C(O[C@H]2CCCN(CCc3ccc4c(c3)OCO4)C2)c2ccccc2)cc1` was 11.1%. The value for `CC(=O)N1CCN(c2ccc(O)cc2)CC1` was 15.1%; that for `CCCCCCn1c(=O)c2c(ncn2C)n(C)c1=O` was 8.54%; that for `COCCc1ccc(OCC2CO2)cc1` (stereo not given) was -4.86%. `CCCCCC1Nc2cc(C(F)(F)F)c(S(N)(=O)=O)cc2S(=O)(=O)N1` (stereo not given): the “activity change, negative = cytotoxic” value was 6.63%. Next, `CC(CC1c2ccccc2CCc2ccccc21)CN(C)C` (stereo not given): 2.99%; `Cc1cc(O)c(C)c(C)c1O`: 9.7%.

As for `CCc1cc(S(=O)(=O)O)c2cc(C(C)C)cccc1-2`, the “activity change, negative = cytotoxic” value is 3.95%.

In the case of `CC1c2ccccc2CN1NC(=O)c1ccc(Cl)c(S(N)(=O)=O)c1` (stereo not given), the “activity change, negative = cytotoxic” value was 5.73%.

`CC(=O)OCC[N+](C)(C)C`: the “activity change, negative = cytotoxic” value was 2.33%. The value for `OCc1cccnc1` was 4.45%; that for `CO/N=C(/C(=O)N[C@@H]1C(=O)N2C(C(=O)[O-])=C(C[n+]3ccn4ncccc43)CS[C@H]12)c1nsc(N)n1` was 14.5%.

With `CN1C(CSCC(F)(F)F)Nc2cc(Cl)c(S(N)(=O)=O)cc2S1(=O)=O` (stereo not given), the “activity change, negative = cytotoxic” value is 3.82%.

In the case of `Cc1oc(-c2ccccc2)nc1CCC(=O)c1ccc(CC2SC(=O)NC2=O)cc1` (stereo not given), the “activity change, negative = cytotoxic” value is -0.783%. As for `CCOC(=O)OCC/C(SC(=O)OCC)=C(\C)N(C=O)Cc1cnc(C)nc1N`, the “activity change, negative = cytotoxic” value was 14.1%. The value for `C[C@H]1C[C@H]2[C@@H]3CCC4=CC(=O)C=C[C@]4(C)[C@H]3C(=O)C[C@]2(C)[C@@]1(O)C(=O)CO` was 4.07%; that for `Cc1ccc2c(Cl)cc(Cl)c(O)c2n1` was 12.1%; that for `Cc1c(C)c2c(c(C)c1OC(=O)CCC(=O)OCCO)CC[C@@](C)(CCC[C@H](C)CCC[C@H](C)CCCC(C)C)O2` was -11.8%. Turning to `CC[N+](CC)(CC)CCOC(=O)C(C1CCCC1)C1CCCC1`, the “activity change, negative = cytotoxic” value is 13.4%.

For the origin of these results see PubChem BioAssay (NCATS).
